Records with an inconclusive call do not appear. Active and inactive are the calls of the source. The call rests on the fitted dose curve; in most records, active means well fitted inhibition curve with a large enough effect; inconclusive means small, poorly fitted or top-dose-only effect; inactive means flat fitted curve, though single readings scatter.
Columns and labels:
Test in all cases: qHTS profiling for inhibitors of Plasmodium falciparum proliferation (AID 504749); further: nearly all actives have a fitted effect of over 60% in size
AA1029 = conditions: P. falciparum in erythrocytes, SYBR Green DNA, 72 h; series mostly up to 28.7 µM
Procedure, shortened: (§1)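 SYBR Green fluorescence of parasite DNA, read after lysis and overnight dark incubation, measured growth over 72 h in erythrocyte culture at 0.3% parasitemia and 2.5% hematocrit. Data normalised to DMSO and 0.29 uM artemisinin, with plate-drift correction.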

ATS95 = conditions: P. falciparum in erythrocytes, SYBR Green DNA, 72 h; series mostly up to 28.7 µM
Procedure, shortened: as §1

C2A = conditions: P. falciparum in erythrocytes, SYBR Green DNA, 72 h; series mostly up to 28.7 µM
Procedure, shortened: as §1

CP215 = conditions: P. falciparum in erythrocytes, SYBR Green DNA, 72 h; series mostly up to 28.7 µM
Procedure, shortened: as §1

CP217 = conditions: P. falciparum in erythrocytes, SYBR Green DNA, 72 h; series mostly up to 28.7 µM
Procedure, shortened: as §1

CP250 = conditions: P. falciparum in erythrocytes, SYBR Green DNA, 72 h; series mostly up to 12.8 µM
Procedure, shortened: as §1

CP252 = conditions: P. falciparum in erythrocytes, SYBR Green DNA, 72 h; series mostly up to 12.8 µM
Procedure, shortened: as §1

CP266 = conditions: P. falciparum in erythrocytes, SYBR Green DNA, 72 h; series mostly up to 12.8 µM
Procedure, shortened: as §1

CP269 = conditions: P. falciparum in erythrocytes, SYBR Green DNA, 72 h; series mostly up to 28.7 µM
Procedure, shortened: as §1

CP315 = conditions: P. falciparum in erythrocytes, SYBR Green DNA, 72 h; series mostly up to 28.7 µM
Procedure, shortened: as §1

CP325 = conditions: P. falciparum in erythrocytes, SYBR Green DNA, 72 h; series mostly up to 28.7 µM
Procedure, shortened: as §1

CP329 = conditions: P. falciparum in erythrocytes, SYBR Green DNA, 72 h; series mostly up to 28.7 µM
Procedure, shortened: as §1

DIV14 = conditions: P. falciparum in erythrocytes, SYBR Green DNA, 72 h; series mostly up to 28.7 µM
Procedure, shortened: as §1

DIV17 = conditions: P. falciparum in erythrocytes, SYBR Green DNA, 72 h; series mostly up to 28.7 µM
Procedure, shortened: as §1

N140 = conditions: P. falciparum in erythrocytes, SYBR Green DNA, 72 h; series mostly up to 28.7 µM
Procedure, shortened: as §1

P93_24 = conditions: P. falciparum in erythrocytes, SYBR Green DNA, 72 h; series mostly up to 28.7 µM
Procedure, shortened: as §1

PAD = conditions: P. falciparum in erythrocytes, SYBR Green DNA, 72 h; series mostly up to 28.7 µM
Procedure, shortened: as §1

PC26 = conditions: P. falciparum in erythrocytes, SYBR Green DNA, 72 h; series mostly up to 28.7 µM
Procedure, shortened: as §1

SC27B = conditions: P. falciparum in erythrocytes, SYBR Green DNA, 72 h; series mostly up to 28.7 µM
Procedure, shortened: as §1

TAB165 = conditions: P. falciparum in erythrocytes, SYBR Green DNA, 72 h; series mostly up to 28.7 µM
Procedure, shortened: as §1

Measured: Potency

Oc1ccc2c3c1O[C@H]1[C@@H](O)CC[C@@]4(O)C(C2)N(CC2CCC2)CCC314 (stereo not given in full)
inactive: all assays above

CC(C)(O)C1C2OC(=O)C1[C@]1(O)C[C@H]3O[C@]34C(=O)O[C@H]2[C@]14C (stereo not given in full) (tested in a mixture with another compound)
inactive: all assays above

CCCC[N+]1(C)C2CC(OC(=O)C(CO)c3ccccc3)CC1C1OC12 (stereo not given)
inactive: all assays above
